# Results taken from PubChem BioAssay (NCI).
# Where “and” joins values, the source holds several entries; their conditions need not be identical. Equal entries are not always repeated. This is part of a sample that, as a whole, favours compounds with a hit. Of some 83,000 tested, about 20% had one in any assay.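 Activity criterion: percent growth below 10, measured after cells in 96-well plates were exposed to a single compound concentration for 48 hours.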 A number with no mark means an inactive call.
# Tested on: ACHN renal
# Test: NCI-60 one-dose screen, 48 h (100 = growth as untreated, 0 = no growth, -100 = all killed)
# Conditions: 10 µM
# Procedure: Growth inhibition of the ACHN human tumor cell line is measured as a screen for anti-cancer activity. Cells are grown in 96 well plates and exposed to the test compound for 48 hours. Compounds are tested at a single concentration, which is 10^-5 M for most compounds. The reported endpoint is percent growth (GI% or GIPRCNT), where numbers from 0 - 100% represent growth inhibition, and numbers from -100% - 0 represent cell death. For example, a value of 40 represents 60% growth inhibition. A value of 0 means no net growth occurred over the course of the experiment. A value of -40 indicates 40% of cells at the beginning of the experiment died by the end of the experiment. A value of -100 means all cells are dead at the end of the experiment.
# NCI-60 Human Tumor Cell Lines Screen was performed using the standard one-dose NCI protocol, which is described in more detail at https://dtp.cancer.gov/discovery_development/nci-60/default.htm.
# Compounds with GIPRCNT values below 10 were considered active. Activity score was based on GIPRCNT using the following formula: […]
# Score is 0 for GIPRCNT values of 100 or above, 50 for GIPRCNT values of 0, and 100 for GIPRCNT values of -100.
row,Structure (SMILES),growth [%]
1,CS/C(=C\c1ccc(C(=O)c2ccc(C)cc2)n1C)S(C)=O (stereo not given),87.4
2,O=c1ccn2c(n1)OC1CC2OC1COC(c1ccccc1)(c1ccccc1)c1ccccc1 (stereo not given),92
3,S=c1nc[nH]c2nc[nH]c12,50

# Same assay, conditions: 10 µM unless noted
row,Structure (SMILES),growth
1,O=C(O)COc1ccccc1F,108%
2,COc1cc2c(cc1O)C(=O)CCCC2,96.9%
3,CC(=O)C[n+]1ccccc1Sc1ccc(Cl)cc1,113%
4,Cc1ccc(C(=O)c2ccc(C)cc2)cc1,99.8% and 107%
5,COCCCNC1=C(C#N)C(=O)NC(c2cccs2)S1 (stereo not given),97.5%
6,CC1(C)CC(=O)NC1=O,98.2%
7,COc1ccc(CCN=Cc2ccc(Cl)cc2)cc1OC,106%
8,CCC/C(=N/NC(N)=O)c1ccco1,94.9%
9,CC1OS(=O)OC1C (stereo not given),91.9% and 103%
10,CC1NC(C)c2ccc3ccccc3c2O1 (stereo not given),98.3%
11,CCOP(=O)(OCC)/C(C#N)=C/c1c(C)[nH]c2ccccc12,102%
12,COc1ccc(CCNC(=S)NN)cc1OC,102%
13,OC(CC(c1ccccc1)c1cccc2ccccc12)(c1ccccc1)c1ccccc1 (stereo not given),83.9% and 93%
14,NNc1ncnc2cccc(Cl)c12,96.4%
15,CCOC(C)=N,104%
16,OC1CCCN(Cc2ccccc2)C1 (stereo not given),106%
17,O=C(O)c1ccc2c3ccc(C(=O)O)c4c(C(=O)O)ccc(c5ccc(C(=O)O)c1c25)c43,107%

row,Structure (SMILES),growth
1,O=[N+]([O-])c1ccc(N/N=C/C2CCCCCC2)c([N+](=O)[O-])c1,70.4%
2,Cc1cc2ccccc2c2cc3ccccc3cc12,92.8%
3,Cn1c(N)c(N=O)c(=O)n(C)c1=O,109%
4,CC(C)(C)OC(=O)NCCc1ccc(N)cc1,105%
5,CC(=O)Oc1cc(C(C)C)c(OCCN(C)C)cc1C,99.4%
6,COc1ccc2nccc(Cl)c2c1,106%
7,CC(C)(C)OC(=O)CC1(O)CCCCC1,105%
8,NC(=O)Cc1nc(O)cc(=O)[nH]1,107%
9,O=C1CCC(=O)N1CC1CC2CCC1C2 (stereo not given),100% and 92.2%
10,CCOC(=O)c1ccc(N2C(=O)C(Cl)(c3ccccc3)C2c2ccco2)cc1 (stereo not given),91.9%
11,Cc1cnc(N)s1,96.2%
12,c1ccc2c[n+](Cc3ccc4ccccc4n3)ccc2c1,99.8%
13,Cc1nc2c(=O)[nH]c(=S)[nH]c2[nH]c1=O,103% and 97.6%
14,Nc1c(S(=O)(=O)O)cc(Br)c2c1C(=O)c1ccccc1C2=O,108% and 107%
15,CNc1ccc(O)cc1,92.6% and 112%
16,Cc1onc(-c2c(F)cccc2Cl)c1-c1ncc(-c2ccc(Cl)cc2)o1,46.1% and 31.3%
17,CCc1ccccc1-n1[nH]c(C)c(C=N)c1=O,105%

# Same assay, conditions: 50 µM
row,Structure (SMILES),growth [%]
1,S=c1nc[nH]c2nc[nH]c12,20.5

# Same assay, conditions: 100 µM
row,Structure (SMILES),growth [%]
1,CS/C(=C\c1ccc(C(=O)c2ccc(C)cc2)n1C)S(C)=O (stereo not given),83.2
2,O=c1ccn2c(n1)OC1CC2OC1COC(c1ccccc1)(c1ccccc1)c1ccccc1 (stereo not given),82.5
